# Source: publication PMC5540273 (PLoS ONE, 2017)
# Tested on: CSNK1A1
# Settings: concentration: 1 μM, replicates: in singlicate; n = 1
# 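Further: KINOMEscan kinase panel screen.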
row,SMILES,%Inh [%]
1,Clc1cc(Nc2ncnc3cc[nH]c23)ccc1OCc1ccccn1,14
2,O=C(Nc1ccccc1F)NC1CCN(c2ccnc(Nc3ccc(F)cc3)n2)C1 (stereo not drawn) [GSK1379722],0
3,Cc1ccc(O)cc1Nc1cc(C(F)(F)F)nc2ccc(-c3ccncc3)cc12 [GW630823],4
4,C[C@@H]1CCN(C(=O)CO)C[C@@H]1N(C)c1ncnc2[nH]ccc12,33
5,Cn1cc(-c2ccc3c(c2)CCN3C(=O)Cc2cccc(C(F)(F)F)c2)c2c(N)ncnc21 [GSK2606414],0
6,Cl.Cn1ccc(-c2cccc(Nc3ccnc4cc(-c5nccs5)ccc34)c2)n1 [GW525701],0
7,CCc1nc(-c2cccc(N(C)S(=O)(=O)c3ccccc3)c2)c(-c2ccnc(Nc3ccc(N4CCN(C(C)=O)CC4)nc3)n2)s1 [GSK1645895],0
8,CN1CCC(n2cnc(-c3ccc(F)cc3)c2-c2ccnc(NC3CCNCC3)n2)CC1 [SB-229482],95.1
9,Nc1nc(-c2cccnc2)c(-c2ccnc3ccccc23)s1 [GW684083],1
10,O=C(CCO)NCCn1ccc2ncnc(Nc3ccc(Oc4cccc(C(F)(F)F)c4)c(Cl)c3)c21,0
11,O=C(NCCCN1CCCC1=O)c1cnc(NCc2cc(Cl)ccc2Cl)nc1NC1CCNCC1,36
12,Fc1ccc(Nc2nccc(-c3c(-c4ccc(Cl)cc4)nn4ncccc34)n2)cc1F [GW829058],32
13,c1ccc(-c2ccc3c(-c4ccnc(Nc5ccc6c(c5)OCCO6)n4)cnn3n2)cc1 [GW818941],40
14,O=C(Nc1ccccc1)Nc1ccc(Oc2ccc3nccn3n2)cc1,19
15,CN1c2ccc(-c3ccc(C(=O)NCCO)cc3)cc2-c2[nH]ncc2S1(=O)=O,4
16,CSc1ccc(NC2=C(c3ccccc3Cl)C(=O)NC2=O)cc1 [SB-342411],0
17,CS(=O)(=O)CCNCc1nc(-c2ccc3ncnc(Nc4ccc(OCc5cccc(F)c5)c(Cl)c4)c3c2)cs1.Cl [GW583340],0
18,Cl.c1ccc(Cn2ccc3cc(Nc4ncnc5ccccc45)ccc32)cc1 [GW275568],0

row,SMILES,%Inh [%]
1,Nc1nccc2scc(-c3ccc4c(c3)CCN4C(=O)Cc3cc(F)ccc3F)c12 [GSK2587663],0
2,Fc1cccc(COc2ccc(Nc3ncnc4sc(-c5ccc[nH]5)cc34)cc2Cl)c1 [GW707818],0
3,Clc1ccc(-c2cc(-c3c[nH]nc3-c3ccccn3)ccn2)cc1 [GW681251],18
4,Cc1cc(N2CCC(NS(=O)(=O)c3ccc(F)cc3)CC2)nc(Nc2cccc(C#N)c2)n1.O=C(O)C(F)(F)F [GSK1653537],25
5,Cl.c1ccc(Cn2ncc3cc(Nc4ncnc5ccccc45)ccc32)cc1 [GW273749],0
6,O=c1cc(N2CCOCC2)nc2n(Cc3cccc(Cl)c3)ccn12 [GSK2296823],42
7,COc1ccc(NC(=O)c2ccc(-c3cc(-c4nnc(C)o4)ccc3C)cc2)cc1 [GW595885],0
8,Cc1ccc(NC(=O)c2cccc(C#N)c2)cc1-c1ccc(C(=O)Nc2ccncc2)cc1 [GSK1398463],0
9,FC(F)(F)c1ccc(-c2nn3ncccc3c2-c2ccnc(Nc3cccc(C(F)(F)F)c3)n2)cc1 [GW828205],30
10,CCn1c(-c2ccncc2)nc2cnccc21 [SB-735216],22
11,CC(C)(C)OC(=O)NC1CCCN(c2cc(-c3ccc4c(N)n[nH]c4c3)nc(N)n2)C1 (stereo not drawn) [GSK2286096],0
12,CNc1nccc(-c2c(-c3ccc(F)cc3)ncn2C2CCN(C)CC2)n1 [SB-222903],95.5
13,CS(=O)(=O)CCNCc1ccc(-c2ccc3ncnc(Nc4ccc(OCc5ccccc5)c(Cl)c4)c3c2)o1.Cl [GW574783],0
14,COc1cc2c(Nc3cccc(NC(=O)c4ccccc4)c3)ncnc2cc1OCCCN1CCOCC1 [GSK223810],62
15,COc1ccc(NC(=O)Nc2ccc(C)c(-c3ccc(C(=O)Nc4ccncc4)cc3)c2)cc1 [GSK1398475],0
16,Oc1ccc2ncnc(Nc3ccc(OCc4ccccc4)cc3)c2c1 [GI262866],8
17,Fc1ccc(-c2ncn(CCCNCc3ccccc3)c2-c2ccncc2)cc1,90.4
18,FC(F)(F)c1ccc(-c2cc(-c3c[nH]nc3-c3ccccn3)ccn2)cc1 [GW599550],0

# Tested on: CSNK1D
# Settings: concentration: 1 μM, replicates: in singlicate; n = 1
row,SMILES,%Inh [%]
1,Clc1cc(Nc2ncnc3cc[nH]c23)ccc1OCc1ccccn1,4
2,O=C(Nc1ccccc1F)NC1CCN(c2ccnc(Nc3ccc(F)cc3)n2)C1 (stereo not drawn) [GSK1379722],13
3,Cc1ccc(O)cc1Nc1cc(C(F)(F)F)nc2ccc(-c3ccncc3)cc12 [GW630823],15
4,C[C@@H]1CCN(C(=O)CO)C[C@@H]1N(C)c1ncnc2[nH]ccc12,6
5,Cn1cc(-c2ccc3c(c2)CCN3C(=O)Cc2cccc(C(F)(F)F)c2)c2c(N)ncnc21 [GSK2606414],8
6,Cl.Cn1ccc(-c2cccc(Nc3ccnc4cc(-c5nccs5)ccc34)c2)n1 [GW525701],12
7,CCc1nc(-c2cccc(N(C)S(=O)(=O)c3ccccc3)c2)c(-c2ccnc(Nc3ccc(N4CCN(C(C)=O)CC4)nc3)n2)s1 [GSK1645895],2
8,CN1CCC(n2cnc(-c3ccc(F)cc3)c2-c2ccnc(NC3CCNCC3)n2)CC1 [SB-229482],92.1
9,Nc1nc(-c2cccnc2)c(-c2ccnc3ccccc23)s1 [GW684083],65
10,O=C(CCO)NCCn1ccc2ncnc(Nc3ccc(Oc4cccc(C(F)(F)F)c4)c(Cl)c3)c21,0
11,O=C(NCCCN1CCCC1=O)c1cnc(NCc2cc(Cl)ccc2Cl)nc1NC1CCNCC1,28
12,Fc1ccc(Nc2nccc(-c3c(-c4ccc(Cl)cc4)nn4ncccc34)n2)cc1F [GW829058],60
13,c1ccc(-c2ccc3c(-c4ccnc(Nc5ccc6c(c5)OCCO6)n4)cnn3n2)cc1 [GW818941],8
14,O=C(Nc1ccccc1)Nc1ccc(Oc2ccc3nccn3n2)cc1,1
15,CN1c2ccc(-c3ccc(C(=O)NCCO)cc3)cc2-c2[nH]ncc2S1(=O)=O,5
16,CSc1ccc(NC2=C(c3ccccc3Cl)C(=O)NC2=O)cc1 [SB-342411],2
17,CS(=O)(=O)CCNCc1nc(-c2ccc3ncnc(Nc4ccc(OCc5cccc(F)c5)c(Cl)c4)c3c2)cs1.Cl [GW583340],4
18,Cl.c1ccc(Cn2ccc3cc(Nc4ncnc5ccccc45)ccc32)cc1 [GW275568],26

row,SMILES,%Inh [%]
1,Nc1nccc2scc(-c3ccc4c(c3)CCN4C(=O)Cc3cc(F)ccc3F)c12 [GSK2587663],14
2,Fc1cccc(COc2ccc(Nc3ncnc4sc(-c5ccc[nH]5)cc34)cc2Cl)c1 [GW707818],9
3,Clc1ccc(-c2cc(-c3c[nH]nc3-c3ccccn3)ccn2)cc1 [GW681251],42
4,Cc1cc(N2CCC(NS(=O)(=O)c3ccc(F)cc3)CC2)nc(Nc2cccc(C#N)c2)n1.O=C(O)C(F)(F)F [GSK1653537],27
5,Cl.c1ccc(Cn2ncc3cc(Nc4ncnc5ccccc45)ccc32)cc1 [GW273749],15
6,O=c1cc(N2CCOCC2)nc2n(Cc3cccc(Cl)c3)ccn12 [GSK2296823],19
7,COc1ccc(NC(=O)c2ccc(-c3cc(-c4nnc(C)o4)ccc3C)cc2)cc1 [GW595885],0
8,Cc1ccc(NC(=O)c2cccc(C#N)c2)cc1-c1ccc(C(=O)Nc2ccncc2)cc1 [GSK1398463],19
9,FC(F)(F)c1ccc(-c2nn3ncccc3c2-c2ccnc(Nc3cccc(C(F)(F)F)c3)n2)cc1 [GW828205],24
10,CCn1c(-c2ccncc2)nc2cnccc21 [SB-735216],8
11,CC(C)(C)OC(=O)NC1CCCN(c2cc(-c3ccc4c(N)n[nH]c4c3)nc(N)n2)C1 (stereo not drawn) [GSK2286096],5
12,CNc1nccc(-c2c(-c3ccc(F)cc3)ncn2C2CCN(C)CC2)n1 [SB-222903],94
13,CS(=O)(=O)CCNCc1ccc(-c2ccc3ncnc(Nc4ccc(OCc5ccccc5)c(Cl)c4)c3c2)o1.Cl [GW574783],15
14,COc1cc2c(Nc3cccc(NC(=O)c4ccccc4)c3)ncnc2cc1OCCCN1CCOCC1 [GSK223810],60
15,COc1ccc(NC(=O)Nc2ccc(C)c(-c3ccc(C(=O)Nc4ccncc4)cc3)c2)cc1 [GSK1398475],15
16,Oc1ccc2ncnc(Nc3ccc(OCc4ccccc4)cc3)c2c1 [GI262866],4
17,Fc1ccc(-c2ncn(CCCNCc3ccccc3)c2-c2ccncc2)cc1,96.6
18,FC(F)(F)c1ccc(-c2cc(-c3c[nH]nc3-c3ccccn3)ccn2)cc1 [GW599550],48
